Data on four molecules can be found in PubChem BioAssay (EPA / NIEHS).

Test [1] in a line: ATG_PBREM_CIS: Attagene CIS-FACTORIAL HepG2 Assay for human Phenobarbital-responsive Enhancer Module (PBREM) (AID 2282955). The settings on record: HepG2 PBREM cis-reporter, Attagene multiplexed transcription; actives raise or lower the signal. An outline of the steps: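 HepG2 cells transiently transfected with multiple cis-regulated reporter units measure endogenous transcription factor activity; 24 h compound exposure. Reporter mRNA quantified by RT-PCR, fluorescent labelling, HpaI digestion and capillary electrophoresis; bidirectional fit versus DMSO.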

Test [2] addresses Paired box protein Pax-6 (Homo sapiens) (UniProt P26367). Put plainly: ATG_Pax6_CIS: Attagene CIS-FACTORIAL HepG2 Assay for human Paired Box 6 (PAX6) (AID 2282956). The settings on record: HepG2 CIS-FACTORIAL PAX6 reporter transcription, RNA readout; actives raise or lower the signal. An outline of the steps: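 HepG2 cells transiently transfected with cis-promoter-driven multiplexed reporter units sensing endogenous transcription factor activity; 24 h chemical exposure. Reporter mRNA quantified by RT-PCR, 6-FAM labelling, HpaI digestion and capillary electrophoresis; bidirectional fit versus DMSO baseline.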

Test [3] can be described thus: ATG_PXRE_CIS: Attagene CIS-FACTORIAL HepG2 Assay for human Pregnane X Receptor Element (PXRE) (AID 2282957). The settings on record: HepG2 Attagene CIS-FACTORIAL PXRE reporter, mRNA; actives raise or lower the signal. In a few lines:
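Transfect HepG2 with MRTUs (cis promoter elements); dose chemical, incubate 24 h; isolate RNA, RT with oligo(dT), PCR, 6-FAM label, HpaI cut, CE. Gain/loss fit vs DMSO.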

Test [4] is described as follows: ATG_PPRE_CIS: Attagene CIS-FACTORIAL HepG2 Assay for human Peroxisome Proliferator-activated Response Element (PPRE) (AID 2282958). The settings on record: HepG2 PPRE cis-element reporter, Attagene transcription factor profiling; actives raise or lower the signal. An outline of the steps: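 HepG2 cells are transiently transfected with multiplexed cis-promoter reporter units to report endogenous PPAR activity. After 24 h dosing, reporter mRNA is read by RT-PCR and capillary electrophoresis. Fitting is bidirectional against DMSO.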

Test [5] is described as follows: ATG_RORE_CIS: Attagene CIS-FACTORIAL HepG2 Assay for human RAR-related Orphan Receptor Element (RORE) (AID 2282959). The settings on record: HepG2 Attagene cis-factorial RORE reporter, mRNA; actives raise or lower the signal. An outline of the steps: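 HepG2 cells carrying transiently transfected cis-regulated reporter units; RORE-driven reporter mRNA quantified 24 h post-dosing by RT-PCR, 6-FAM primer extension, HpaI digestion and capillary electrophoresis. Bidirectional fit versus DMSO.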

Test [6] addresses Transcription factor Sp1 (Homo sapiens) (UniProt P08047). Description: ATG_Sp1_CIS: Attagene CIS-FACTORIAL HepG2 Assay for human Specificity Protein 1 (Sp1) (AID 2282961). The settings on record: HepG2 Sp1 cis-reporter transcription, actives raise or lower the signal. In a few lines:
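HepG2 cells transiently transfected with multiplexed cis-regulated reporter constructs, chemical exposure 24 h. Reporter mRNA quantified by RT-PCR with capillary electrophoresis; bidirectional fit relative to DMSO.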

A short description of test [7]: ATG_SREBP_CIS: Attagene CIS-FACTORIAL HepG2 Assay for human Sterol Regulatory Element Binding (SREBP) (AID 2282962). The settings on record: HepG2 Attagene cis-factorial SREBP reporter, mRNA; actives raise or lower the signal. In a few lines:
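HepG2 cells transiently transfected with multiplexed cis-promoter reporter units sensing endogenous transcription factors; reporter mRNA measured 24 h after dosing by RT-PCR, 6-FAM labeling, HpaI digestion and capillary electrophoresis. Bidirectional fit versus DMSO.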

The target in test [8] is Signal transducer and activator of transcription 3 (Homo sapiens) (UniProt P40763). Description: ATG_STAT3_CIS: Attagene CIS-FACTORIAL HepG2 Assay for human Signal Transducer and Activator of Transcription 3 (STAT3) (AID 2282963). The settings on record: HepG2, Attagene cis-factorial STAT3 reporter transcription; actives raise or lower the signal. In a few lines: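 Endogenous STAT3-responsive cis-element activity was read in transiently transfected HepG2 cells after 24 h treatment. Reporter transcripts were quantified via RT-PCR and capillary electrophoresis, with DMSO as negative control and bidirectional curve fitting.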

Test [9] can be described thus: ATG_TA_CIS: Attagene CIS-FACTORIAL HepG2 Assay for human TA Basal Promoter (AID 2282964). The settings on record: HepG2 Attagene CIS-factorial TA basal promoter reporter; actives raise or lower the signal. An outline of the steps: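 Fluorescence from labelled RT-PCR reporter fragments, separated by capillary electrophoresis, gives the signal. Cells: HepG2 transiently carrying multiple reporter units, 24 h chemical dosing. Gain or loss relative to DMSO.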

A short description of test [10]: ATG_TCF_b_cat_CIS: Attagene CIS-FACTORIAL HepG2 Assay for human T-Cell-Factor with beta-catenin (TCF/b-cat) (AID 2282965). The settings on record: HepG2 TCF/beta-catenin cis-reporter transcription, actives raise or lower the signal. In a few lines:
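Endogenous TCF/LEF activity read as reporter transcript level via RT-PCR and capillary electrophoresis fluorescence in transfected HepG2, 24 h exposure; gain or loss of signal fitted against DMSO controls.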

A short description of test [11]: ATG_TAL_CIS: Attagene CIS-FACTORIAL HepG2 Assay for human TAL Basal Promoter (AID 2282966).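 Also: background control endpoint measuring basal TAL promoter reporter mRNA not a specific factor.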 The settings on record: HepG2 Attagene cis-factorial TAL promoter reporter; actives raise or lower the signal. An outline of the steps:
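Fluorescence of labelled reporter cDNA fragments, resolved by capillary electrophoresis, gave the readout. Human HepG2 liver cells carried transiently transfected cis-element reporter units and were treated for 24 hours; activity was fitted bidirectionally against DMSO.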

Test [12] in a line: ATG_TGFb_CIS: Attagene CIS-FACTORIAL HepG2 Assay for human Transforming Growth Factor (TGF) (AID 2282967). The settings on record: HepG2 Attagene CIS TGFb reporter, mRNA transcription; actives raise or lower the signal. In a few lines:
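Bidirectional fitting relative to DMSO gave the endpoint. Underlying data: reporter mRNA from HepG2 cells carrying transiently transfected cis-regulated reporter constructs, harvested 24 h after dosing and analyzed by RT-PCR and capillary electrophoresis.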

Test [13] can be described thus: ATG_VDRE_CIS: Attagene CIS-FACTORIAL HepG2 Assay for human Vitamin D Receptor Element (VDRE) (AID 2282968). The settings on record: HepG2 VDRE cis-reporter transcription, actives raise or lower the signal. An outline of the steps:
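Reporter mRNA induction, quantified by capillary electrophoresis of fluorescently labelled RT-PCR products, was read 24 h after dosing HepG2 cells carrying transiently transfected cis-regulated reporter units; gain or loss relative to DMSO.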

Test [14] addresses Nuclear receptor subfamily 1 group I member 3 (Homo sapiens) (UniProt Q14994). Description: ATG_CAR_TRANS: Attagene TRANS-FACTORIAL HepG2 Assay for human Constitutive Androstane Receptor (CAR) (AID 2282969; active = hit-call score of the fitted dose curve at least 0.9, where 1 is the maximum;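 also: activators raise reporter mRNA above DMSO so AC50 marks induction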). The settings on record: HepG2 Attagene TRANS-FACTORIAL CAR reporter. An outline of the steps:
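Readout is reporter mRNA induction, quantified by fluorescent primer extension and capillary electrophoresis after RT-PCR. Cells were HepG2 transiently carrying chimeric NR-Gal4 constructs with GAL4-UAS reporters, treated for 24 h; activity scored upward from DMSO.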

Test [15] deals with Estrogen receptor (Homo sapiens) (UniProt P03372). Put plainly: ATG_ERa_TRANS: Attagene TRANS-FACTORIAL HepG2 Assay for human Estrogen Receptor alpha (ERa) (AID 2282970; active = hit-call score of the fitted dose curve at least 0.9, where 1 is the maximum). The settings on record: HepG2 Attagene TRANS ERa GAL4 reporter, mRNA. In a few lines: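 Human liver HepG2, transient transfection of multiple GAL4-UAS reporter units; TRANS format (exogenous NR-Gal4 chimera). 24 h dosing. Readout: reporter mRNA, RT-PCR, 6-FAM primer extension, HpaI digest, capillary electrophoresis. Positive direction vs DMSO.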

The target of test [16] is X-box-binding protein 1 (Homo sapiens) (UniProt P17861). Put plainly: ATG_Xbp1_CIS: Attagene CIS-FACTORIAL HepG2 Assay for human X-box Binding Protein 1 (XBP1) (AID 2282972). The settings on record: HepG2 XBP1 cis-element reporter, Attagene multiplex; actives raise or lower the signal. An outline of the steps:
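HepG2 cells transiently transfected with multiple cis-element reporter units report endogenous TF activity; 24 h exposure, then reporter mRNA measured by RT-PCR, 6-FAM labelling, HpaI digestion and capillary electrophoresis. Bidirectional fitting versus DMSO.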

In test [17] the target is Androgen receptor (Homo sapiens) (UniProt P10275). Put plainly: ATG_AR_TRANS: Attagene TRANS-FACTORIAL HepG2 Assay for human Androgen Receptor (AR) (AID 2282973; active = hit-call score of the fitted dose curve at least 0.9, where 1 is the maximum). The settings on record: HepG2 Attagene TRANS-FACTORIAL AR reporter transcription. An outline of the steps: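 Steps: transfect HepG2 with multiple GAL4-UAS reporter transcription units (TRANS format, exogenous NR-Gal4 protein); dose 24 h; isolate RNA, reverse-transcribe, PCR-amplify, FAM-label, HpaI-digest; resolve by capillary electrophoresis. Positive direction vs DMSO.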

Test [18] can be described thus: ATG_Sox_CIS: Attagene CIS-FACTORIAL HepG2 Assay for human SRY-box transcription factor (SOX) (AID 2282960). The settings on record: HepG2 Attagene cis-factorial SOX reporter, mRNA; actives raise or lower the signal. An outline of the steps: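 HepG2 cells transiently transfected with multiple cis-regulated reporter units, then dosed for 24 h. Reporter mRNA quantified by RT-PCR, fluorescent labelling, HpaI digestion and capillary electrophoresis; bidirectional fit versus DMSO.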

The nature of test [19]: ATG_M_19_TRANS: Attagene TRANS-FACTORIAL HepG2 Assay for M19 Transcription Factor (Internal Marker) (AID 2282974; active = hit-call score of the fitted dose curve at least 0.9, where 1 is the maximum). The settings on record: HepG2 Attagene TRANS-FACTORIAL M19 internal marker reporter. In a few lines:
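HepG2 transiently transfected with GAL4-UAS multiplex reporter constructs, exposed 24 h; reporter RNA quantified by RT-PCR, 6-FAM labeling, HpaI digestion and capillary electrophoresis; internal background marker fitted upward versus DMSO.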

In test [20] the target is Steroid hormone receptor ERR1 (Homo sapiens) (UniProt P11474). Put plainly: ATG_ERRa_TRANS: Attagene TRANS-FACTORIAL HepG2 Assay for human Estrogen-Related Receptor alpha (ERRa) (AID 2282971; active = hit-call score of the fitted dose curve at least 0.9, where 1 is the maximum). The settings on record: HepG2 Attagene TRANS reporter, ERRa transactivation. An outline of the steps: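 Reporter transcript induction was quantified by RT-PCR and capillary electrophoresis of FAM-labelled, HpaI-cut products after 24 h treatment of HepG2 cells carrying transiently transfected GAL4-UAS reporter units and an exogenous ERRa-Gal4 fusion; activity scored as increase over DMSO.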

Results filed as inconclusive are left out. The source made the active and inactive calls. The calls were made as follows, unless noted: active = hit-call score of the fitted dose curve at least 0.9, where 1 is the maximum; inactive = score below 0.9.

Chain of Paired box protein Pax-6 (Homo sapiens) (P26367 whole entry, looked up): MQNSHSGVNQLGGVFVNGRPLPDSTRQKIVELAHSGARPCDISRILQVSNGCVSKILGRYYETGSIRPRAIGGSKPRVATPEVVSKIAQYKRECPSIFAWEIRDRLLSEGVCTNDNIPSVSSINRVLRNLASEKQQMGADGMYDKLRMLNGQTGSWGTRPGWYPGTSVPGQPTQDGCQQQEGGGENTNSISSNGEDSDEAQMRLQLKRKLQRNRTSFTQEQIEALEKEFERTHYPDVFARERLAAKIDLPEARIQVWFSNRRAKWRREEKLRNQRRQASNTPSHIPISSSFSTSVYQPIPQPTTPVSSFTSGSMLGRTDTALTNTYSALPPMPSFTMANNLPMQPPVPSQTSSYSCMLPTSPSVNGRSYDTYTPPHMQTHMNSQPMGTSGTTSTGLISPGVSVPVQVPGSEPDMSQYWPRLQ
Chain of Signal transducer and activator of transcription 3 (Homo sapiens) (P40763 whole entry, looked up): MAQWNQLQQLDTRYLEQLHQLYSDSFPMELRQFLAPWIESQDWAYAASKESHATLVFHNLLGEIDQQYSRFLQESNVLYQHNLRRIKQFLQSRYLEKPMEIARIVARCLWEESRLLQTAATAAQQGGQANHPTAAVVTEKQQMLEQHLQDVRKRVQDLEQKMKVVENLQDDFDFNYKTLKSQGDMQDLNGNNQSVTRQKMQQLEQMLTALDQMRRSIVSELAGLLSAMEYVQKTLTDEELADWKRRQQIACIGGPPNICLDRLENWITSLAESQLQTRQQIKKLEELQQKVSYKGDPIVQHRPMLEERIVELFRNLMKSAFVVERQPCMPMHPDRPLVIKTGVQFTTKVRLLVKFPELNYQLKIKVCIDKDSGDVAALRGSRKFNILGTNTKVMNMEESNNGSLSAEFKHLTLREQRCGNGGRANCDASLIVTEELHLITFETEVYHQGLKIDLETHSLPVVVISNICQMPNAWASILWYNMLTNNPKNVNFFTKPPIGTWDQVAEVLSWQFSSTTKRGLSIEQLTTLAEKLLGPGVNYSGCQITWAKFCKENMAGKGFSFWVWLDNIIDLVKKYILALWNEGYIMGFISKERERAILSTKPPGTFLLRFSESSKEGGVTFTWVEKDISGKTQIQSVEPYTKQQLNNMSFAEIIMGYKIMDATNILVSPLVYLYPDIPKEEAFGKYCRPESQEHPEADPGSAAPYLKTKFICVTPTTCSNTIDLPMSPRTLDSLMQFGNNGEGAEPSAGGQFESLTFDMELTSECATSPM
Chain of Transcription factor Sp1 (Homo sapiens) (P08047 whole entry, looked up): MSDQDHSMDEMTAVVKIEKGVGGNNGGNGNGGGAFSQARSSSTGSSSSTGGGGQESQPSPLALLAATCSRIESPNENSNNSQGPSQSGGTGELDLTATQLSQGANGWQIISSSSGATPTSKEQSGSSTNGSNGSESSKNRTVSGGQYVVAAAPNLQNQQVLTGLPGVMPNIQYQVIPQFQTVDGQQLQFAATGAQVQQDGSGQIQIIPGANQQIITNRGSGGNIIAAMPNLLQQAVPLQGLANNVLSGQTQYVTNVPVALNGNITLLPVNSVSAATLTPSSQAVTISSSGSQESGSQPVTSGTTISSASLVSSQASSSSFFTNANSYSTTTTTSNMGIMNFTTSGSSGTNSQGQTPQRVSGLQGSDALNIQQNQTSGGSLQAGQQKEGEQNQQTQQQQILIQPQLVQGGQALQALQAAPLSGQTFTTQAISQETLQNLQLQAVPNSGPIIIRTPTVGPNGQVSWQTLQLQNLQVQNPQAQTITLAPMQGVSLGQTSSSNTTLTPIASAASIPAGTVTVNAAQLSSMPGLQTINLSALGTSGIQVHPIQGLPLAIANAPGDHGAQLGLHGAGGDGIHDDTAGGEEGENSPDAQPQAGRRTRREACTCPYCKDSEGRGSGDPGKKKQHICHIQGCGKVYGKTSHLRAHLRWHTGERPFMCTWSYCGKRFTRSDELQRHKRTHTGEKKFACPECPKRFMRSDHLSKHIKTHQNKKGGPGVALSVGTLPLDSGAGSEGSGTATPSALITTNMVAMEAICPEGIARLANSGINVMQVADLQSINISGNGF
Chain of X-box-binding protein 1 (Homo sapiens) (P17861 whole entry, looked up): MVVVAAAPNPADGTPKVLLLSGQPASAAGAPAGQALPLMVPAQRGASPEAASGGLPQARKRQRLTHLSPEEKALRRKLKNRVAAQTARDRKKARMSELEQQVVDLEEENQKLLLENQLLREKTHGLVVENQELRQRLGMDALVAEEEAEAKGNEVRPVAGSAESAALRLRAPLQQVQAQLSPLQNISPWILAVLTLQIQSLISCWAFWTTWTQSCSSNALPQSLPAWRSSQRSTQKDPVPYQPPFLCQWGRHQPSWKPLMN
Chain of Nuclear receptor subfamily 1 group I member 3 (Homo sapiens) (Q14994 whole entry, looked up, the tested form may be a part): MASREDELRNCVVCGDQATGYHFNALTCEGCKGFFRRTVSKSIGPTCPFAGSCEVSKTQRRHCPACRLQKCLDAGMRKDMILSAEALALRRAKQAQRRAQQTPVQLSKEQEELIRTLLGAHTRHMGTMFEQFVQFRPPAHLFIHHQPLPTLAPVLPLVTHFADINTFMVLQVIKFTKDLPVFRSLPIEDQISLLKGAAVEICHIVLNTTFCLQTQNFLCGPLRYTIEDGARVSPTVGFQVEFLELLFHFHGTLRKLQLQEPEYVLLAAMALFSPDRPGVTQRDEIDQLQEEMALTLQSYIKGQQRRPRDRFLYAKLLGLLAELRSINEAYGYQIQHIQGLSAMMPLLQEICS
Chain of Estrogen receptor (Homo sapiens) (P03372 whole entry, looked up, the tested form may be a part): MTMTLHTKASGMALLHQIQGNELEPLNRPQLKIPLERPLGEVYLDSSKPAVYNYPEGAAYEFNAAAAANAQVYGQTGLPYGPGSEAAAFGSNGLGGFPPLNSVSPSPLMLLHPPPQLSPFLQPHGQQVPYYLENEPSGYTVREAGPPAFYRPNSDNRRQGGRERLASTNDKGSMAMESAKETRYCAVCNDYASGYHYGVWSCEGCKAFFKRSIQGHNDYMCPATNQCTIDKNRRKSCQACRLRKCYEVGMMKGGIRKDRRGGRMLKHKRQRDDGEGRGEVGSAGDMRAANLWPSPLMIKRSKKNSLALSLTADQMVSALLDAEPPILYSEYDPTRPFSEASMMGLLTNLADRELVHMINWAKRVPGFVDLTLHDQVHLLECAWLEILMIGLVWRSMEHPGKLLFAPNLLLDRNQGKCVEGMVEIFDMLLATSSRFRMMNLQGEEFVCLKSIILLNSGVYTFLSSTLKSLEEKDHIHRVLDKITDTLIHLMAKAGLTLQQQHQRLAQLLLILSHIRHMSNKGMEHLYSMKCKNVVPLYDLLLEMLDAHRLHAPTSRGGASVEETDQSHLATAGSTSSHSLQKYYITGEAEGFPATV
Chain of Steroid hormone receptor ERR1 (Homo sapiens) (P11474 whole entry, looked up, the tested form may be a part): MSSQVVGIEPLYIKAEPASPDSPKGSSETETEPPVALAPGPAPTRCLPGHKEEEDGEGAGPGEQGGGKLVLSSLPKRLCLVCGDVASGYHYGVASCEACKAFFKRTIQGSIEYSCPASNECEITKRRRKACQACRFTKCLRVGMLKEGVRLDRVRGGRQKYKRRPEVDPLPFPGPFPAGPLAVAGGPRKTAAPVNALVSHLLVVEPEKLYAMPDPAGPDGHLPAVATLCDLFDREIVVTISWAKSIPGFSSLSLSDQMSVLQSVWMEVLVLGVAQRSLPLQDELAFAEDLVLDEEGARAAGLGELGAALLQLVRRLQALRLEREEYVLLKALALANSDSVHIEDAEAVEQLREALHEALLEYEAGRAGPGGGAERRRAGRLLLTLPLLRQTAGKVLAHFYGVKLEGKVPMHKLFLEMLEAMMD
Chain of Androgen receptor (Homo sapiens) (P10275 whole entry, looked up, the tested form may be a part): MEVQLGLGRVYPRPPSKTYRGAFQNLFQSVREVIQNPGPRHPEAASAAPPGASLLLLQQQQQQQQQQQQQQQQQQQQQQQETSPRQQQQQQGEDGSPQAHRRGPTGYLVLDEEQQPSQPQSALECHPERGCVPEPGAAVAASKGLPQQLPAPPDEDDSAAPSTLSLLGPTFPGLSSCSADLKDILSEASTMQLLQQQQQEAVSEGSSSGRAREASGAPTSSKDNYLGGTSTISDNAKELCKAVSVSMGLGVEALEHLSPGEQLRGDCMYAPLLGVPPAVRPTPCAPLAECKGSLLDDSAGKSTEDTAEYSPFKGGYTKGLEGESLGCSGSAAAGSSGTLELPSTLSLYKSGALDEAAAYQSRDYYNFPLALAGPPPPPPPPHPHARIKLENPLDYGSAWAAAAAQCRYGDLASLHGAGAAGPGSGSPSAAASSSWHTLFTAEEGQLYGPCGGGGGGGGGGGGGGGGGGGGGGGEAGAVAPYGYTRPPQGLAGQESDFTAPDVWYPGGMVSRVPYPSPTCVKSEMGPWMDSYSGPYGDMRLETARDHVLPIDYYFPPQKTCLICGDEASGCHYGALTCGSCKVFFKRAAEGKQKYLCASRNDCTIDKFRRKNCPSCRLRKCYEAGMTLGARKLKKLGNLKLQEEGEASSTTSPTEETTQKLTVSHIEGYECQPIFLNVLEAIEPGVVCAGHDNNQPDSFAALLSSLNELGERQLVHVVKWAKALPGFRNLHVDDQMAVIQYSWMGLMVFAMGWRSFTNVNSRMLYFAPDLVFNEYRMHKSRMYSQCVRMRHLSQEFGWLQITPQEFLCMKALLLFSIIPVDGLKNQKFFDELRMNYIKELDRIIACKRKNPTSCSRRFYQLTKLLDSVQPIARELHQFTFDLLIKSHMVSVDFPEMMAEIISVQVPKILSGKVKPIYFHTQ

One may read the AC50 as the concentration at which the activity in the assay is half-maximal. In the case of `ClC1=C(Cl)C2(Cl)C3C(Cl)C(Cl)CC3C1(Cl)C2(Cl)Cl` (configuration not stated), the result in [1], in test [2], in test [4], in test [5], in [6] and in test [7] was inactive. Further, the outcome in [8], in [11], in test [12], in [14], in test [16] and in [17] was inactive. For the same molecule, the AC50 in [3] was 2.38 µM (active); in test [9] it was 39.1 µM (active); in test [10] it was 27.1 µM (active); in test [13], 3.76 µM (active); in test [15], 13.4 µM (active).
For the molecule `CC(Cc1ccc(OCC(=O)O)cc1)NCC(O)c1csc(C(F)(F)F)n1` (configuration not stated), the outcome in test [1], in [2], in test [3], in test [5], in [18] and in test [6] was inactive. In addition, the result in [7], in test [8], in [9], in [10], in test [11] and in test [12] was inactive. In addition, the molecule was classed as inactive in test [13], in test [14], in test [16] and in [19].
As to `O=P(Oc1ccccc1)(Oc1ccccc1)Oc1ccccc1`, the outcome in test [1], in test [4], in [18], in test [6], in test [8] and in [10] was inactive. The molecule was called inactive in test [11], in test [12], in test [14], in test [15] and in test [19]. The AC50 was 33.4 µM (active) in test [2]; 8.63 µM (active) in test [3]; 16.7 µM (active) in test [7]; 42 µM (active) in test [9]; 7.17 µM (active) in test [13]; 49.4 µM (active) in [16].
Turning to `ClC(Cl)c1ccccc1`, the result in [1], in [2], in test [3], in test [4], in [5] and in test [6] was inactive. For the same molecule, the call in [7], in [8], in test [9], in [10], in [11] and in test [12] was inactive. The result in test [13], in [14], in test [20], in [16] and in test [19] was inactive.
